Reference: PubChem BioAssay (NCI)
Compounds without any hit were thinned out: in the full panel of roughly 83,000, 20% have a hit.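 Compound tested at a single concentration for 48 hours in 96-well plates; a percent growth value below 10 was scored as active.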 Active and inactive are the calls of the source.

How the values were obtained:
Assay in all cases: NCI-60 one-dose screen, 48 h (100 = growth as untreated, 0 = no growth, -100 = all killed)
[1] = system: NCI-H23 lung; settings: 10 µM unless noted
[2] = system: NCI-H226 lung; settings: 10 µM unless noted
[3] = system: NCI-H322M lung; settings: 10 µM unless noted
[4] = system: NCI-H460 lung; settings: 10 µM unless noted
[5] = system: HOP-92 NSCLC; settings: 10 µM
[6] = system: NCI-H522 lung; settings: 10 µM
[7] = system: A549/ATCC NSCLC; settings: 10 µM unless noted
[8] = system: 786-0 renal; settings: 10 µM unless noted
[9] = system: COLO 205 colon; settings: 10 µM unless noted

Measured: growth

COc1ccccc1Cn1cc2c(c1)-c1oncc1CC2
active: [4] 4.04% | [9] -28.2%
inactive: [1] 20.6% | [2] 38.9% | [3] 24% | [5] 80.3% | [6] 43.3% | [7] 28.9% | [8] 38.6%

COc1ccccc1Nc1nnc(COc2ccc(CNC(=O)CCCC/C=C/C(C)C)cc2OC)o1
inactive: [1] 92.2% | [2] 79.7% | [3] 97.4% | [4] 105% | [5] 79.1% | [6] 81% | [7] 99.3% | [8] 96.2% | [9] 125%

COc1ccc(/C=C2\SC(=O)N(Cc3cc(=O)oc4ccc(OC)cc34)C2=O)cc1
inactive: [1] 71.6% | [2] 67.9% | [3] 84.9% | [4] 94.1% | [5] 86% | [6] 77.9% | [7] 96.4% | [8] 83.9% | [9] 111%

COc1ccc2c(c1)/C(=C/c1c(-c3cc(OC)c(OC)c(OC)c3)nc3sccn13)C(=O)N2
inactive: [1] 99.1% | [2] 97% | [3] 92.3% | [4] 108% | [5] 31.7% | [6] 86.5% | [7] 110% | [8] 95.7% | [9] 107%

C/C(=N\Nc1ccc(Cl)cn1)c1ccccn1
active: [2] -8.37% | [3] 9.31% | [4] 0.782% | [6] 6.6% | [7] 6.73% | [8] 8.74% | [9] 9.59%
inactive: [1] 11.6% | [5] 29%

Cc1cc2c(-c3nc4ccccc4n3C)c(O)c(O)cc2c(O)c1-c1c(C)cc2c(-c3nc4ccccc4n3C)c(O)c(O)cc2c1O
active: [4] 7.3% | [9] 4.14%
inactive: [1] 24.7% | [2] 68.1% | [3] 73% | [5] 52.1% | [6] 41.4% | [7] 26.7% | [8] 76%

CC(=O)Nc1nc(C)c(C(=O)NNC(=O)Nc2ccccc2)s1
active: [2] 7.19%
inactive: [1] 102% | [3] 120% | [4] 108% | [5] 60.6% | [6] 64.5% | [7] 99.1% | [8] 110% | [9] 105%

CC(=O)/C(=C/c1ccc(-c2ccccc2)cc1)C(=O)c1ccccc1
inactive: [1] 91.6% | [2] 83.1% | [3] 100% | [4] 99.8% | [5] 89.9% | [6] 61.7% | [7] 76.4% | [8] 92% | [9] 93.6%

CCOC(=O)CSSCC(=O)OCC
inactive: [1] 112% | [2] 123% | [3] 106% | [4] 108% | [5] 103% | [6] 99.7% | [7] 98.7% | [8] 106% | [9] 113%

COC(=O)/C(Br)=C/c1c[nH]c2ccc(Br)cc12
inactive: [1] 98.9% | [2] 90.9% | [3] 100% | [4] 112% | [5] 41.6% | [6] 63.9% | [7] 89.9% | [8] 55% | [9] 95.8%

COc1cc(N)c2nccc(C)c2c1OC
inactive: [1] 115% | [2] 101% | [3] 106% | [4] 112% | [5] 81.7% | [6] 133% | [7] 117% | [8] 103% | [9] 116%

O=C(Nn1cnc2ccccc21)N1CCCC1
inactive: [1] 111% | [2] 105% | [3] 86.7% | [4] 117% | [5] 74.1% | [6] 104% | [7] 109% | [8] 80.3% | [9] 117%

O=C(N/N=C/c1ccccc1Cl)c1cccc2ccccc12
inactive: [1] 97.9% | [2] 99.7% | [3] 108% | [4] 98.9% | [5] 94.8% | [6] 84.5% | [7] 97.5% | [8] 105% | [9] 114%

NNC(=S)N1N=C(c2cc3ccccc3o2)CC1c1c[nH]c2ccccc12 (configuration not stated)
inactive: [1] 56.4% | [2] 69.7% | [3] 39.6% | [4] 24.7% | [5] 50.1% | [6] 42.6% | [7] 48.4% | [8] 22% | [9] 52.2%

COc1ccc(C2C3(C#N)C(N)=NC(=C(C#N)C#N)C23C#N)cc1OC (configuration not stated)
inactive: [1] 104% | [2] 109% | [3] 111% | [4] 119% | [5] 76.8% | [6] 107% | [7] 107% | [8] 99.5% | [9] 123%

CC(=O)Nc1nc(C)c(C(=O)N/N=C/N2CCOCC2)s1
inactive: [1] 106% | [2] 99.8% | [3] 115% | [4] 113% | [5] 48.4% | [6] 25.3% | [7] 111% | [8] 77.1% | [9] 127%

COc1cccc(Cn2cc3c(c2)-c2oncc2CC3)c1
active: [4] 1.35% | [9] 9.83%
inactive: [1] 16.3% | [2] 13.8% | [3] 19.2% | [5] 97.1% | [6] 29.5% | [7] 28.3% | [8] 30.2%

NC(N)=N/N=C/c1cccc(Br)c1
inactive: [1] 97.6% | [2] 88.7% | [3] 91.2% | [4] 104% | [5] 88.9% | [6] 100% | [7] 98.8% | [8] 94.2% | [9] 90.2%

O=C1C(=O)c2ccccc2C(O)=C1CCCc1ccc(C2CCCC2)cc1
inactive: [1] 36.5% | [2] 36.8% | [3] 37.9% | [5] 78.2% | [6] 39.2% | [7] 37.9% | [8] 43.8% | [9] 54.7%
active: [4] 9.54%

COc1cccc2c1n([O-])c1cccc(OC)c1[n+]2=O
inactive: [1] 58.8% | [2] 97.8% | [3] 107% | [4] 47.8% | [5] 94.3% | [6] 53.5% | [7] 70.6% | [8] 84.2% | [9] 97.6%

CC(O)C(N)=O (configuration not stated)
inactive: [1] 95.6% | [2] 102% | [3] 108% | [4] 105% | [5] 101% | [6] 102% | [7] 109% | [8] 98.8% | [9] 104%

C[C@@H](c1ccc2c(c1)[nH]c1ccc(Cl)cc12)c1nc2ccccc2[nH]1
inactive: [1] 91.2% | [2] 95.3% | [3] 87.3% | [4] 101% | [5] 120% | [6] 78.7% | [7] 104% | [8] 103% | [9] 123%

COc1ccc2sc(-n3nc4nc5n(c(=O)c4c3N)-c3ccccc3Sc3ccccc3-5)nc2c1
inactive: [1] 79.2% | [2] 81.4% | [3] 75.4% | [4] 84.9% | [5] 74.1% | [6] 75.6% | [7] 68% | [8] 91.2% | [9] 64.7%

NC(=O)CC(NC(=O)COc1ccc(Cl)cc1Cl)C(=O)O (configuration not stated)
inactive: [1] 101% | [2] 102% | [3] 102% | [4] 104% | [5] 96.4% | [6] 98% | [7] 106% | [8] 108% | [9] 106%

O=C(CN1C(=O)NC(c2ccccc2)(c2ccccc2)C1=O)c1ccc(N2CCCC2)cc1
inactive: [1] 72.2% | [2] 90.7% | [3] 97.4% | [4] 103% | [5] 73.8% | [6] 64.5% | [7] 77.2% | [8] 99.6% | [9] 103%

O=C(N/N=C\c1ccc(Cl)cc1)C(=O)N/N=C\c1ccc(Cl)cc1
inactive: [1] 102% | [2] 110% | [3] 92.9% | [4] 103% | [5] 92.3% | [6] 101% | [7] 102% | [8] 91.2% | [9] 97%

O=C1/C(=N\c2cc(=O)[nH]n2S(=O)(=O)c2ccccc2)Nc2ccccc21
inactive: [1] 107% | [2] 92.4% | [3] 105% | [4] 105% | [5] 89.6% | [6] 96.7% | [7] 111% | [8] 106% | [9] 114%

CC(=O)Nc1ccc(C(=O)/C=C/c2ccc(N(C)C)cc2)cc1
inactive: [1] 93.9% | [2] 96.9% | [3] 106% | [4] 97.6% | [5] 101% | [6] 76.6% | [7] 93.9% | [8] 96.7% | [9] 106%
